About 3,300 (8.5%) of roughly 39,000 compounds were called active. Only a selection was taken, and actives are over-represented in it overall.
System: HepG2
Test: cytotoxicity call (relative viability < 0.9)
Settings: 10 µM

Compound	cytotoxicity call
C[C@@H]1CCCCO[C@@H](CN(C)S(=O)(=O)c2ccc(F)cc2)[C@@H](C)CN([C@H](C)CO)C(=O)c2cc(NC(=O)NC3CCCCC3)ccc2O1	inactive
CCN(CC)CCNc1ccc(CO)c2sc3ccccc3c(=O)c12	active
Cc1ccc(S(=O)(=O)Nc2cccc3c2O[C@H](CN(C)S(=O)(=O)c2cn(C)cn2)[C@@H](C)CN([C@@H](C)CO)C3=O)cc1	inactive
CC(C)NC(=O)Nc1ccc2c(c1)C(=O)N([C@H](C)CO)C[C@@H](C)[C@H](CN(C)Cc1ccc(C(F)(F)F)cc1)OCCCC[C@@H](C)O2	active
COc1cccc(C#Cc2ccc3c(c2)O[C@@H](CN(C)C(C)=O)[C@H](C)CN([C@H](C)CO)S3(=O)=O)c1	inactive
C[C@H]1CN([C@@H](C)CO)C(=O)c2cccc(NS(=O)(=O)c3cn(C)cn3)c2O[C@@H]1CN(C)S(=O)(=O)c1ccc(Cl)cc1	inactive
COc1ccc(CN(C)C[C@@H]2OCCCC[C@H](C)Oc3ccc(NS(=O)(=O)c4ccc(Cl)cc4)cc3C(=O)N([C@@H](C)CO)C[C@H]2C)cc1	active
O=C(C[C@H]1C[C@H]2c3cc(NS(=O)(=O)c4ccc(F)cc4)ccc3O[C@H]2[C@@H](CO)O1)NCCN1CCCCC1	inactive
C[C@@H]1CN([C@H](C)CO)C(=O)Cc2cc(NC(=O)Cn3cnnn3)ccc2O[C@H]1CN(C)CC1CC1	inactive
C[C@@H]1CCCCO[C@H](CN(C)Cc2ccc(C(F)(F)F)cc2)[C@H](C)CN([C@H](C)CO)C(=O)c2cc(NC(=O)CCCN(C)C)ccc2O1	inactive
C[C@@H]1CCCCO[C@@H](CN(C)S(=O)(=O)c2cccs2)[C@@H](C)CN([C@@H](C)CO)C(=O)c2cc(NC(=O)Nc3ccc(C(F)(F)F)cc3)ccc2O1	inactive
CN1C(=O)Cc2cc(NS(C)(=O)=O)ccc21	inactive
C[C@@H]1CN([C@@H](C)CO)C(=O)c2cc(NC(=O)Nc3ccc(C(F)(F)F)cc3)ccc2O[C@@H](C)CCCCO[C@@H]1CN(C)Cc1ccccc1	active
CCCN(C)C[C@@H]1OCCCC[C@@H](C)Oc2ccc(NC(=O)Nc3ccc(F)cc3)cc2C(=O)N([C@H](C)CO)C[C@@H]1C	inactive
C[C@H]1CCCCO[C@H](CN(C)S(=O)(=O)c2ccc(Cl)cc2)[C@@H](C)CN([C@@H](C)CO)C(=O)c2cc(NC(=O)Nc3ccc4c(c3)OCO4)ccc2O1	active
C[C@@H]1CN([C@H](C)CO)C(=O)c2cc(NC(=O)Nc3ccc(F)cc3)ccc2O[C@@H](C)CCCCO[C@H]1CN(C)C(=O)Nc1ccc(F)cc1	active
C[C@H]1CN([C@@H](C)CO)C(=O)c2cc(NC(=O)Nc3ccc(F)cc3)ccc2O[C@@H]1CN(C)CC1CCCCC1	active
COc1ccc(NC(=O)Nc2ccc3c(c2)C(=O)N([C@H](C)CO)C[C@@H](C)[C@@H](CN(C)Cc2ccc4c(c2)OCO4)OCCCC[C@@H](C)O3)cc1	active
C[C@@H]1O[C@@H](O[C@H]2[C@H](O)[C@@H](O)[C@H](OC[C@H]3O[C@@H](OC(=O)[C@]45CCC(C)(C)C[C@@H]4C4=CC[C@H]6[C@@]7(C)CC[C@H](O[C@H]8OC[C@H](O)[C@H](O)[C@H]8O[C@H]8O[C@@H](C)[C@H](O)[C@@H](O)[C@H]8O)[C@@](C)(CO)[C@@H]7CC[C@@]6(C)[C@]4(C)CC5)[C@H](O)[C@@H](O)[C@@H]3O)O[C@@H]2CO)[C@H](O)[C@H](O)[C@H]1O	inactive
Cc1csc2c(N3CCC(Cn4cc(C(C)(C)N)nn4)CC3)ncnc12	inactive
C=CCC[C@@H](Cc1ccc(F)cc1)C(=O)OC[C@H](Cc1c[nH]c2ccccc12)NC(=O)[C@@H](CC=C)CC(=O)N[C@@H](CO)Cc1ccccc1	active
C[C@@H]1CN([C@H](C)CO)C(=O)c2cc(NS(=O)(=O)c3ccc(Cl)cc3)ccc2O[C@@H](C)CCCCO[C@@H]1CN(C)Cc1ccncc1	inactive
CCC(=O)N1CCC[C@H](C(=O)O)C1	inactive
C[C@@H]1CCCCO[C@H](CN(C)S(=O)(=O)c2ccccc2)[C@@H](C)CN([C@H](C)CO)C(=O)c2cc(NC(=O)Nc3ccc(C(F)(F)F)cc3)ccc2O1	active
C[C@@H]1CN([C@@H](C)CO)C(=O)c2c(c3ccccc3n2C)-c2ccccc2CO[C@@H]1CN(C)Cc1ccc2c(c1)OCCN2C	inactive
CCOC(=O)c1cccc(N)c1.CS(=O)(=O)O	inactive

Compound	cytotoxicity call
Cc1noc(C)c1S(=O)(=O)N(C)C[C@@H]1Oc2ccc(N(C)C)cc2CC(=O)N([C@@H](C)CO)C[C@H]1C	inactive
CC(C)=CCC[C@@H](C)CCO	inactive
C[C@H](CO)N1C[C@H](C)[C@H](CN(C)C(=O)Nc2ccc(C(F)(F)F)cc2)Oc2c(NC(=O)Nc3cccc4ccccc34)cccc2C1=O	inactive
C[C@@H]1CN([C@H](C)CO)S(=O)(=O)c2ccc(/C=C/c3ccccc3)cc2O[C@@H]1CN(C)C(=O)Nc1cc(F)ccc1F	active
C[C@H]1CN([C@@H](C)CO)S(=O)(=O)c2ccc(-c3cncnc3)cc2O[C@H]1CN(C)C(=O)Cc1ccccc1	inactive
COc1ccccc1C#Cc1cnc2c(c1)C(=O)N([C@@H](C)CO)C[C@H](C)[C@@H](CN(C)C(=O)CN(C)C)O2	inactive
C[C@@H]1CN([C@@H](C)CO)C(=O)c2cc(NC(=O)Nc3ccccc3)ccc2O[C@H]1CN(C)Cc1ccc(C(F)(F)F)cc1	inactive
NS(=O)(=O)c1ccc(C(=O)O)cc1 [listing 2 of 2 here]	inactive
COCC#Cc1ccc2c(c1)O[C@H](CN(C)C(=O)Nc1ccc(OC)cc1)[C@H](C)CN([C@H](C)CO)S2(=O)=O	inactive
C[C@H]1CN([C@@H](C)CO)C(=O)c2cccc(NC(=O)c3ccncc3)c2O[C@@H]1CN(C)S(=O)(=O)c1ccc(F)cc1	inactive
Cc1noc(C)c1NC(=O)Nc1ccc2c(c1)C(=O)N([C@@H](C)CO)C[C@@H](C)[C@@H](CN(C)C(=O)Nc1ccc(F)cc1)OCCCC[C@@H](C)O2	inactive
O=C(C[C@@H]1CC[C@@H]2[C@H](COC[C@@H](O)CN2C(=O)Nc2ccc(Cl)cc2)O1)NCCc1ccncc1	inactive
COc1ccccc1S(=O)(=O)N(C)C[C@@H]1Oc2cc(C#CCC(C)C)ccc2S(=O)(=O)N([C@@H](C)CO)C[C@H]1C	inactive
C[C@@H]1CN([C@H](C)CO)C(=O)c2cccc(NS(=O)(=O)c3cn(C)cn3)c2O[C@H]1CN(C)S(=O)(=O)c1ccc(Cl)cc1	inactive
CCCNS(=O)(=O)c1c[nH]c(C(=O)OC)c1	inactive
C[C@H]1CN([C@@H](C)CO)C(=O)Cc2cc(NC(=O)Cn3cnnn3)ccc2O[C@@H]1CN(C)Cc1ccccc1	inactive
C[C@@H]1CN([C@H](C)CO)C(=O)Cc2cc(NC(=O)CCCN(C)C)ccc2O[C@@H]1CN(C)Cc1ccc(Oc2ccccc2)cc1	active
NS(=O)(=O)c1ccc(C(=O)O)cc1 [listing 1 of 2 here]	inactive
C[C@H](CO)N1C[C@H](C)[C@@H](CN(C)C(=O)c2ccccc2)OCCCC[C@H](C)Oc2ccc(NC(=O)CCC(F)(F)F)cc2C1=O	inactive
Cc1ccc(Nc2c(-c3ccccc3)nc3ccccn23)cc1	inactive
C[C@@H]1CN([C@H](C)CO)C(=O)Cc2cc(NC(=O)Nc3ccc(C(F)(F)F)cc3)ccc2O[C@H]1CN(C)C(=O)NC1CCCCC1	inactive
O=C(N[C@@H]1CC[C@H](CCNS(=O)(=O)c2ccccc2)O[C@@H]1CO)c1cnccn1	inactive
Cc1noc(C)c1NC(=O)Nc1ccc2c(c1)C(=O)N([C@@H](C)CO)C[C@H](C)[C@@H](CN(C)C(=O)Nc1ccccc1)OCCCC[C@H](C)O2	inactive
Cc1noc(C)c1NC(=O)N(C)C[C@@H]1Oc2ccc(NC(=O)NC(C)C)cc2CC(=O)N([C@@H](C)CO)C[C@@H]1C	inactive
Nc1nc(Cl)nc2c1ncn2[C@@H]1O[C@H](CO)[C@@H](O)[C@H]1O	inactive
Cc1ccc(S(=O)(=O)Nc2ccc3c(c2)CC(=O)N([C@@H](C)CO)C[C@H](C)[C@@H](CN(C)Cc2ccc(-c4ccccc4)cc2)O3)cc1	inactive

Compound	cytotoxicity call
COc1ccc(NC(=O)N(C)C[C@@H]2Oc3ccc(NS(=O)(=O)c4c(C)noc4C)cc3C(=O)N([C@@H](C)CO)C[C@@H]2C)cc1	active
CC(C)NC(=O)Nc1ccc2c(c1)C(=O)N([C@@H](C)CO)C[C@H](C)[C@@H](CN(C)C(=O)Nc1ccc(F)cc1)OCCCC[C@@H](C)O2	inactive
CN(C)Cc1cn(CC[C@H]2CC[C@@H](NC(=O)Cc3cccnc3)[C@@H](CO)O2)nn1	inactive
O=C(O)C1(c2ccccc2)CCCC1	inactive
Cc1noc(C)c1S(=O)(=O)N(C)C[C@H]1Oc2ccc(NC(=O)NC(C)C)cc2CC(=O)N([C@H](C)CO)C[C@@H]1C	inactive
Cc1noc(C)c1NC(=O)Nc1ccc2c(c1)C(=O)N([C@H](C)CO)C[C@H](C)[C@H](CN(C)Cc1ccc(C(F)(F)F)cc1)O2	inactive
COc1ccc(S(=O)(=O)Nc2ccc3c(c2)C(=O)N([C@H](C)CO)C[C@@H](C)[C@@H](CN(C)Cc2ccc(C(F)(F)F)cc2)OCCCC[C@H](C)O3)cc1	inactive
C[C@H](CO)N1C[C@H](C)[C@H](CN(C)Cc2ccc(Cl)c(Cl)c2)Oc2c(NS(=O)(=O)c3cccs3)cccc2C1=O	inactive
C[C@@H]1CN([C@H](C)CO)C(=O)c2cc(NC(=O)Nc3ccc(F)cc3)ccc2O[C@H]1CN(C)Cc1ccc(-c2ccccc2)cc1	inactive
C[C@@H]1CCCCO[C@@H](CN(C)C(=O)Nc2ccc(C(F)(F)F)cc2)[C@@H](C)CN([C@H](C)CO)C(=O)c2cc(NS(=O)(=O)c3ccccc3)ccc2O1	active
C[C@@H]1CN([C@H](C)CO)C(=O)c2cc(NS(=O)(=O)c3ccccc3)ccc2O[C@@H](C)CCCCO[C@@H]1CN(C)Cc1ccc(Cl)c(Cl)c1	active
O=C(O)CC(CC(=O)O)C(=O)O	inactive
COC(=O)[C@H](Cc1ccc(-n2cc(-c3ccc(C(=O)NO)cc3)nn2)cc1)N1CC2=C[C@H]([C@@H](O)Cc3ccccc3)n3c(=O)n(C)c(=O)n3[C@@H]2[C@@H](C2CC2)O1	inactive
C[C@H]1CN([C@@H](C)CO)S(=O)(=O)c2ccc(C#CC3(O)CCCC3)cc2O[C@H]1CN(C)C(=O)Nc1cccc(F)c1	inactive
CCS(=O)(=O)NCc1nccc(N(C)C)n1	inactive
C[C@@H]1CN([C@H](C)CO)C(=O)c2cccc(NC(=O)C3CCOCC3)c2O[C@@H]1CN(C)S(=O)(=O)c1ccc(Cl)cc1	inactive
C[C@H](c1cccnc1)N(C(=O)Nc1ccccc1)C1CCCCC1	active
O=C1N(Cc2ccccc2)Cc2ccccc2C[C@@]12N=C(c1ccc(OCCCO)cc1)O[C@H]2c1ccccc1	active
C[C@@H]1CCCCO[C@H](CN(C)C(=O)Nc2ccc(C(F)(F)F)cc2)[C@H](C)CN([C@H](C)CO)C(=O)c2cc(NS(=O)(=O)c3cccs3)ccc2O1	inactive
COc1cc2c(NC3CCN(C)CC3)nc(N3CCCN(C)CC3)nc2cc1OCCOCCN(C)C	inactive
C[C@@H]1CN([C@@H](C)CO)C(=O)c2cc(NC(=O)Cc3cn(C)c4ccccc34)ccc2O[C@@H]1CN(C)C(=O)Nc1ccc(C(F)(F)F)cc1	inactive
COCC#Cc1cnc2c(c1)C(=O)N([C@@H](C)CO)C[C@H](C)[C@@H](CN(C)C(=O)Nc1ccccc1OC)O2	inactive
C[C@@H]1CN([C@H](C)CO)C(=O)c2cc(NS(=O)(=O)c3ccc(F)cc3)ccc2O[C@@H](C)CCCCO[C@H]1CN(C)Cc1ccc2c(c1)OCO2	inactive
C[C@H](CO)N1C[C@H](C)[C@H](CN(C)C(=O)Nc2ccc(F)cc2)Oc2c(NC(=O)Nc3ccc(C(F)(F)F)cc3)cccc2C1=O	active
O=C(C[C@@H]1CC=CC[C@H](NC(=O)OCC2c3ccccc3-c3ccccc32)C(=O)O[C@@H](c2ccccc2)CNC1=O)N[C@@H](CO)Cc1ccccc1	inactive
O=C(Nc1cccc2cccnc12)[C@@H]1[C@H](c2ccc(-c3ccccc3)cc2)CC(=O)N1C(=O)OCc1ccccc1	inactive

Source: the antibiotic and cytotoxicity screens of Wong et al. (2023)
